Pf apPOL block – Pf-apPOL inhibitors, biochemical, fluorescence | Plasmodium falciparum apicoplast DNA polymerase (apPOL) | Recombinant Pf-apPOL, molecular beacon fluorescence, 1.5 h | inhibition, % at 10 µM | 0.25% of 210,000 active | AID 1794808, 2022
mHTT-CaM PPI inh – mutant huntingtin-calmodulin interaction inhibitors – biochemical, AlphaScreen, primary screen; P42858; 3.6% of 190,000 active; AlphaScreen His-mHTT/GST-CaM binding, luminescence; inhibition, % at 15 µM;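 further: 0% = both proteins with DMSO and 100% = one protein alone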
An asterisk follows results filed as active; i = inactive; . = no result shown. This excerpt belongs to a sample that is enriched for hits. No stated cut-off is given here; in the data, active means inhibition above about 50%; inactive means the rest.

SMILES	Pf apPOL block	mHTT-CaM PPI inh
CN(C)c1ccc(C=C2CC3C4CCC5CC(O)CCC5(C)C4CCC3(C)C2=O)cc1 (stereo unspecified)	-1	8
CCN(C(=O)CN1C(=O)C(C)N=C(c2ccccc2)c2ccccc21)c1cccc(C)c1 (stereo unspecified)	-1	26
CCn1cc(C(=O)NCc2cccc(Br)c2)c2cccnc21	-19	58*
CC1N=C(c2ccccc2)c2ccccc2N(CC(=O)NCc2ccco2)C1=O (stereo unspecified)	-15	1
COc1ccccc1CCNCc1cc(OC)c2c(c1)OCO2	-7	89*
COc1ccc(NC(=O)C2c3cc(OC)c(OC)cc3C(=O)N3CCCCC23)cc1Cl (stereo unspecified)	-1	40
CN(C)c1ccc(/C=C/c2nc3ccccc3c(=O)n2-c2ccc(O)cc2)cc1	-6	-1
O=C1CN=C(c2ccccc2Br)c2cc(Cl)ccc2N1	-9	18
CCOc1ccccc1N1CCN(Cc2ccc(F)c(F)c2)CC1	3	-5
COc1ccc(C=C[N+](=O)[O-])cc1OCc1ccccc1	-4	.
NCC1(c2ccc3c(c2)OCCO3)CCOCC1	106*	-8
COc1cc(/C=C/[N+](=O)[O-])cc(I)c1OCc1ccccc1	-4	4
CN1C(=O)C(=Cc2ccc(-c3ccc(Cl)cc3C(=O)O)o2)C(=O)N(C)C1=O	-2	0
CC(C)C(=O)NC(Oc1ccccc1)C(Cl)(Cl)Cl (stereo unspecified)	-4	-16
CC12CN3CC(C)(CN(C1)C3c1cccs1)C2=O (stereo unspecified)	-1	-4
Cc1cc(N2CCN(C)CC2)c2[nH]c3ccccc3c2c1	12	79*
CCN1C(=O)NC(=O)/C(=C/c2cn(CC(=O)NCc3ccco3)c3ccccc23)C1=O	-1	51*
COc1cc(CN2CC3CC(C2)c2cccc(=O)n2C3)cc(I)c1O (stereo unspecified)	2	18
CC1CCN(C(=O)c2ccc(N3CC4CC(C3)c3cccc(=O)n3C4)c(N)c2)CC1 (stereo unspecified)	-2	11
CCC(=O)Nc1ccc(Cl)cc1C(=O)c1ccccc1	-3	0
COc1cc(CNCCc2cccc(Cl)c2)c([N+](=O)[O-])cc1OC	-1	57*
Cc1ccccc1-n1c(/C=C2\C(=O)N(C)c3ccccc32)nc2ccccc2c1=O	-1	65*
Brc1ccc(CN2CCN(c3ccccc3)CC2)cc1	-6	1
C=CCN1C(=O)C2(C(C(=O)OC)=C(N)Oc3c2oc(CO)cc3=O)c2ccccc21 (stereo unspecified)	-6	-5
CCOc1ccc(C(=O)N2CCC3(C2)C(=O)N(C)c2ccc(OC)cc23)cc1 (stereo unspecified)	-10	11
SMILES	Pf apPOL block	mHTT-CaM PPI inh
O=C(O)C1Nc2c(F)cccc2C2C(Cl)C(Sc3ccccc3[N+](=O)[O-])CC12 (stereo unspecified)	1	68*
CN(C)c1ccc(/C=C/[N+](=O)[O-])cc1Br	3	21
COc1cccc(CN2CCN(c3ccc(F)cc3)CC2)c1OC	58*	6
O=c1oc2cc([N+](=O)[O-])c(O)c([N+](=O)[O-])c2s1	-4	68*
COc1ccc2c(c1)C1(CCN(C(=O)c3cccc(Br)c3)C1)C(=O)N2C (stereo unspecified)	-5	11
Cc1cccc(-c2nc(CN3CCN(C(=O)Cc4ccccc4)CC3)no2)c1	-3	12
O=c1cccc2n1CC1CC2CN(S(=O)(=O)c2ccc3nc(-c4ccccc4)[nH]c3c2)C1 (stereo unspecified)	4	11
COc1cc2c(cc1OC)C1c3cc([N+](=O)[O-])ccc3Oc3cc(C#N)c(C#N)cc3N1CC2 (stereo unspecified)	-2	13
O=C(COc1cccc(Cl)c1)N1CCCN(C2CCN(Cc3ccccc3)C2=O)CC1 (stereo unspecified)	0	75*
Cc1cc(OCC(=O)Nc2ccc3c(C(F)(F)F)cc(=O)oc3c2)cc(C)c1Cl	-10	-1
CN(C)CCC(=O)c1ccc(Cl)c(Cl)c1	-2	100*
Cc1ccc(C2c3c(c4ccccc4oc3=O)Oc3c2c(=O)oc2ccccc32)o1	36	47
CCSc1nc2ccccc2c(=O)n1-c1cccc(Cl)c1	-2	-7
COc1cc(CN2CCN(c3cccc(Cl)c3)CC2)cc(I)c1O	-6	58*
O=C(CN1CCOCC1)Nc1ccc(Br)cc1C(=O)c1ccccc1	-4	3
COc1ccc2c(c1)C1(CCN(C(=O)c3cccc(OC)c3OC)C1)C(=O)N2C (stereo unspecified)	0	-4
O=S(=O)(F)c1ccc(C2=CC(c3ccccc3)n3ncnc3N2)cc1 (stereo unspecified)	-5	100*
Cc1cccc(N2CCN(Cc3ccc(N(C)C)cc3)CC2)c1C	-14	67*
CC(=O)C1(O)CCC2(O)C3(O)CC=C4CC(O)CCC4(C)C3CC(OC(=O)C=C(C)C(C)C)C12C (stereo unspecified)	-13	.
CCOc1cc(/C=C/[N+](=O)[O-])cc(I)c1O	-2	57*
COc1ccc2c(c1)C1(CCN(C(=O)Nc3ccc(F)cc3)C1)C(=O)N2 (stereo unspecified)	-7	6
O=C(CN1C(=O)CN=C(c2ccccc2)c2ccccc21)Nc1cccc(Cl)c1	-1	27
COc1ccc(/C=C/[N+](=O)[O-])cc1	4	26
Nc1ccc([N+](=O)[O-])c2nonc12	.	53*
COc1cccc(CN2CCN(c3ccc(Cl)cc3)CC2)c1OC	-12	2
SMILES	Pf apPOL block	mHTT-CaM PPI inh
Cc1ccc2cccc(OC(=O)N(C)c3ccccc3)c2n1	2	-7
CN1CCc2[nH]c(=S)c(C#N)c(-c3cccs3)c2C1	.	52*
COc1ccc(C2(CN)CCOCC2)cc1OC	-7	-2
CCCCS(=O)(=O)N1CCC2(C1)C(=O)Nc1ccc(OC)cc12 (stereo unspecified)	-5	10
CCN(CC)C(=O)c1ccc2c(c1)C1C=CCC1C(C(=O)O)N2 (stereo unspecified)	2	76*
O=C1NC(=S)NC(=O)C1=Cc1c(Cl)cccc1Cl	32	.
Cc1nc(C)c(C(=O)NCC#CCN2CCCC2)s1	2	-9
CCn1cc(C(=O)NCc2ccc(C)cc2)c2cccnc21	-10	-3
COc1cc(/C=C/[N+](=O)[O-])cc(I)c1O	-3	52*
CCOc1ccccc1NC(=O)N1CCC2(C1)C(=O)N(C)c1ccc(OC)cc12 (stereo unspecified)	4	6
O=C1OC(c2cncc(Br)c2)=N/C1=C\C=C\c1ccccc1	-6	5
COc1ccc2c(c1)C1(CCN(C(=O)c3ccccc3C(F)(F)F)C1)C(=O)N2 (stereo unspecified)	-3	13
COc1ccc(Oc2c(C(F)(F)F)oc3cc(OC(=O)N(C)C)ccc3c2=O)cc1	-56	16
O=C(COc1ccccc1F)N1CCN(Cc2nc(C3CC3)cs2)CC1	-10	-8
O=C(NC(=S)N1C[C@H]2C[C@@H](C1)c1cccc(=O)n1C2)c1cccs1	.	-2
CNC(=O)ON=C(C)C=Cc1ccccc1	-17	.
COc1ccc(CN2CCN(c3cccc(Cl)c3)CC2)cc1O	-5	12
Cc1cc(C)n(C(=O)CN2C(=O)CN=C(c3ccccc3)c3cc(Br)ccc32)n1	-11	64*
COC(=O)c1ccc(CCl)s1	.	100*
O=[N+]([O-])c1ccc(Cl)c2nonc12	.	96*
C1=C2CCCNC2C2CC1C1CCCCN1C2 (stereo unspecified)	-5	.
O=C(CN1C(=O)CN=C(c2ccccc2)c2cc(Cl)ccc21)Nc1cccc(C(F)(F)F)c1	-14	82*

Screens: PubChem, University of Kansas High Throughput Screening Laboratory
